The results in this text go back to PubChem BioAssay (Tox21).

Inconclusive results are not listed. Values without a mark were called inactive. Active and inactive are the calls of the source. Unless noted, calls come from the whole dose curve; as a rule, active = well fitted curve in the direction sought with a large enough effect in the repeat runs; inconclusive = weak or mixed curves; inactive = no such curve, though single readings can be large; an effect the other way counts as inactive or inconclusive. Non-standard residues stand in square brackets, D forms with d. Residues, ends and D or L forms follow the SMILES beside them. pGlu = O=C1CC[C@@H](C(=O)O)N1; Thz = O=C(O)[C@@H]1CSCN1

The nature of assay [1]: qHTS assay to identify aromatase inhibitors - cell viability counter screen (AID 743084).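 Note: cells stimulated with testosterone during compound exposure; nearly all actives have a fitted effect of over 55% in size.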 A general note: qHTS replaces the single test concentration by a dilution series.
Assay [2] deals with Aryl hydrocarbon receptor (Homo sapiens) (UniProt P35869). As to the kind of experiment: qHTS assay to identify small molecule that activate the aryl hydrocarbon receptor (AhR) signaling pathway (AID 743085).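 For activation: HG2L7.5c1 human HepG2 liver cells with stably integrated DRE-driven firefly reporter; series mostly up to about 70 µM.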 Note: nearly all actives have a fitted effect of over 15% in size. Note: potency is the fitted concentration of half-maximal effect. Put shortly: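 Luminescence read-out: ONE-Glo reagent, 30 min at room temperature, in HG2L7.5c1 HepG2 reporter cells treated 24 h at 37C. Viability was measured beforehand by CellTiter-Fluor fluorescence after 30 min at 37C.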
Sequence of Aryl hydrocarbon receptor (Homo sapiens) (P35869 whole entry, looked up): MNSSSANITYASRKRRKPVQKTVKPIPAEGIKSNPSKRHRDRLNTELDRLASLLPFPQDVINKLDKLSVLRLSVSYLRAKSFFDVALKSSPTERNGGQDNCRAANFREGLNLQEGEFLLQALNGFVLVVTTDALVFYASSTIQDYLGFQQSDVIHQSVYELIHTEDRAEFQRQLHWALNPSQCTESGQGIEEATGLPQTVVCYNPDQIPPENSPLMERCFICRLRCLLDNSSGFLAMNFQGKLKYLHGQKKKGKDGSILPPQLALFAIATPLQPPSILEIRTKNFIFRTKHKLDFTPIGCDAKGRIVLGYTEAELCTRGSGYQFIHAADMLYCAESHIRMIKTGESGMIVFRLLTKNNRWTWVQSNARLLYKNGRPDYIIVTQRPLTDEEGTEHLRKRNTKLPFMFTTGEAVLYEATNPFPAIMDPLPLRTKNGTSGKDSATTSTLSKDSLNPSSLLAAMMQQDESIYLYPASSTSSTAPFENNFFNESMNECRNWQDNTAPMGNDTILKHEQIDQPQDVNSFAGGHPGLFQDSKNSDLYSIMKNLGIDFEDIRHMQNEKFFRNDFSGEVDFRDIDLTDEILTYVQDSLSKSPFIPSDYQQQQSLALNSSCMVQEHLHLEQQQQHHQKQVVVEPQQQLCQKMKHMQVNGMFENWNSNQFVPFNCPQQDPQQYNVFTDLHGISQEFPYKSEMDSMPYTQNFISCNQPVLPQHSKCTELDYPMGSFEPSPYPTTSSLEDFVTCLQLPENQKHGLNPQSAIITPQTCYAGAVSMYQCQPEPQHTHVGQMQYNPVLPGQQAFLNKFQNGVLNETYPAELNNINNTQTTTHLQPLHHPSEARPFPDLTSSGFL

A short description of assay [3]: qHTS assay to identify small molecule that activate the aryl hydrocarbon receptor (AhR) signaling pathway - cell viability counter screen (AID 743086).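 Note: HepG2 liver cells carrying the AhR DRE luciferase reporter; series mostly up to about 70 µM; nearly all actives have a fitted effect of over 45% in size.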 Put shortly: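 HepG2-AhR-luc (HG2L7.5c1) cells, 4000/well, treated 24 h at 37 C with compound; viability measured as CellTiter-Fluor fluorescence after 30 min in the same wells as the luciferase read.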
In assay [4] the target is Peroxisome proliferator-activated receptor gamma (Homo sapiens) (UniProt P37231). As to the kind of experiment: qHTS assay to identify small molecule agonists of the peroxisome proliferator-activated receptor gamma (PPARg) signaling pathway (AID 743094; active = well fitted activation curve with a large enough effect in the signal ratio in the repeat runs, not every such curve was filed as active; the % refers to the signal ratio). In outline:
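Reporter activation was scored by fluorescence of cleaved LiveBLAzer B/G substrate (1 h, room temperature) in PPARg-bla HEK293H cells previously treated 17 h at 37C with DMSO-dissolved compounds.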

Assay [5] is described as follows: qHTS assay to identify small molecule phospholipidosis (PLD) inducers (AID 1259344; active = well fitted curve in the direction sought with a large enough effect; an effect the other way counts as inactive or inconclusive). In outline:
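Read-out is LipidTOX Red fluorescence (ex 595/em 615) imaged in HepG2 cells after 24 h compound exposure at 37 C, with Hoechst nuclear counterstain (ex 352/em 461) allowing per-cell normalisation.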

Assay [6] deals with Nuclear receptor subfamily 1 group I member 2 (Rattus norvegicus) (UniProt Q9R1A7). As to the kind of experiment: Rat pregnane X receptor (rPXR) activation by small molecules, qHTS assay (AID 1346983). Note: nearly all actives have a fitted effect of over 20% in size. The note with it: rPXR luciferase reporter cells, One-Glo luminescence, 24 h; max activation: active compounds read high. Put shortly:
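Cell-based rPXR activation assay: rPXR cells, 2,000 per well, rested 5hr at 37 C, then exposed to compounds in DMSO for 24 hr at 37 C. Luciferase activity read by One-Glo luminescence after 30 min at room temperature.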

For assay [7], the target named is Nuclear receptor subfamily 1 group I member 2 (Homo sapiens) (UniProt O75469). The assay is described as follows: CYP3A4 induction through human pregnane X receptor (PXR) by small molecules, qHTS assay (AID 1346984). Note: nearly all actives have a fitted effect of over 40% in size. Put shortly: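 Induction measured in HepG2-based DPX-2 cells co-expressing human PXR and a CYP3A4 promoter-driven luciferase. After a 24-hour compound exposure, cells received CYP3A4 luciferin substrate at 3uM final for 3 hours, and light output was then recorded.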

Assay [8] has the same target. The assay is described as follows: Human pregnane X receptor (PXR) activation by small molecules, qHTS assay (AID 1346985). Note: nearly all actives have a fitted effect of over 40% in size. Put shortly: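 DPX-2 cells (HepG2 co-transfected with a PXR response element and a CYP3A4-promoter luciferase construct) were seeded at 2,000 per well, rested 5 hr at 37C, then exposed to DMSO-dissolved compounds for 24 hr. Activation was read as luciferase luminescence.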
% is set by controls: 0 for no effect and ±100 for the full control effect.

Sequence of Peroxisome proliferator-activated receptor gamma (Homo sapiens) (P37231 whole entry, looked up): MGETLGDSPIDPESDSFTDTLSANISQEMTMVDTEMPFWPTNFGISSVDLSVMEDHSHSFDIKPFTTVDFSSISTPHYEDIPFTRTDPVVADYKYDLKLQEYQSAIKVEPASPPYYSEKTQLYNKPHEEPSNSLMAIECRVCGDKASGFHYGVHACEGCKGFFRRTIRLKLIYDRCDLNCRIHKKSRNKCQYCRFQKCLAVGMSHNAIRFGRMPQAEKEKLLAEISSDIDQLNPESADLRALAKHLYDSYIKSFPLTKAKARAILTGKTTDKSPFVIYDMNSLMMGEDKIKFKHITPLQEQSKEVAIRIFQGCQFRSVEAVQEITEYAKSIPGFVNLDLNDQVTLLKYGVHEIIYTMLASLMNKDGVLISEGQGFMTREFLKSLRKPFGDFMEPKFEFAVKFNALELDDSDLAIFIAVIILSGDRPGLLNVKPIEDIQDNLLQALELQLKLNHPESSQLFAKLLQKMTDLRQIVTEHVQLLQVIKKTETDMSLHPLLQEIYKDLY
Sequence of Nuclear receptor subfamily 1 group I member 2 (Rattus norvegicus) (Q9R1A7 whole entry, looked up): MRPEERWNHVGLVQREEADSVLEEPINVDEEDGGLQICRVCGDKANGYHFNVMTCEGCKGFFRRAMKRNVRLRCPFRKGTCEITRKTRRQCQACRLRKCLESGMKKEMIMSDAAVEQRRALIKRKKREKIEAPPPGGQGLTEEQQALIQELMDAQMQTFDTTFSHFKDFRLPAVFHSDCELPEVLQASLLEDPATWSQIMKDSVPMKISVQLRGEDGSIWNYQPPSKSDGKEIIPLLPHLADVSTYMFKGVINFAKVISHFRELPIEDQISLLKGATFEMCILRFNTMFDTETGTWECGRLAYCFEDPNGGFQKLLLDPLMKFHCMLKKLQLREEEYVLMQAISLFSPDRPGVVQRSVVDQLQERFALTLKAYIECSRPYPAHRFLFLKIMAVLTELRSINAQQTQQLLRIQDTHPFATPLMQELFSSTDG

For the compound `Cc1ncc(COP(=O)(O)O)c(CN)c1O`, the Potency result in assay [1], in assay [2], in assay [3], in assay [4], in assay [7] and in assay [8] was “inactive” in each case. In addition, the PLD induction in assay [5] is -1.52% [at 7.66 µM]. Besides, the max activation in assay [6] was 0.341%.

Regarding `CC1(C)S[C@@H]2[C@H](NC(=O)C(N)c3ccccc3)C(=O)N2[C@H]1C(=O)OC1OC(=O)c2ccccc21` (stereo not given in full), the Potency entry in assay [1], in assay [2], in assay [3], in assay [4], in assay [5] and in assay [7] was “inactive” throughout. In addition, the Potency entry in assay [8] was “inactive”. In addition, the max activation in assay [6] was -3.71%.

`CCCCC(C)(O)C/C=C/[C@H]1[C@H](O)CC(=O)[C@@H]1CCCCCCC(=O)OC` (stereo not given in full): the Potency result in assay [1], in assay [2], in assay [3], in assay [4], in assay [5] and in assay [7] was “inactive” each time. The Potency result in assay [8] was “inactive”. In addition, the max activation in assay [6] was -4.82%.

With `O=P(O)(O)OC[C@H](O)CO`, the Potency result in assay [1], in assay [2], in assay [3], in assay [4], in assay [5] and in assay [7] was “inactive” in each case. For the same compound, in assay [8], the Potency result was “inactive”. The max activation in assay [6] is -3.61%.

Consider `CC(C)CCC[C@@H](C)[C@H]1CC(=O)C2=C3CC[C@H]4C[C@@H](O)CC[C@]4(C)[C@H]3CC[C@@]21C`, for which the Potency entry in assay [1], in assay [2], in assay [3], in assay [4], in assay [5] and in assay [7] was “inactive” throughout. The Potency entry in assay [8] was “inactive”. For the same compound, the max activation in assay [6] is -2.36%.

Regarding `CC(C)CCCC(C)NC(C)C` (stereo not given), the Potency entry in assay [1], in assay [2], in assay [3], in assay [4], in assay [5] and in assay [7] was “inactive” each time. The Potency result in assay [8] was “inactive”. The max activation in assay [6] was -0.288%.

With `O=C1CC[C@@H](C(=O)N2CSC[C@H]2C(=O)O)N1` ([pGlu]-[Thz]-OH), the Potency result in assay [1], in assay [2], in assay [3], in assay [4], in assay [5] and in assay [7] was “inactive” each time. In addition, the Potency result in assay [8] is “inactive”. For the same compound, in assay [6], the max activation was 0.797%.

For `OCCO[C@@H]1[C@@H](O)[C@H](O)[C@@H](CO)O[C@@H]1O`, the Potency result in assay [1], in assay [2], in assay [3], in assay [4], in assay [5] and in assay [7] was “inactive” each time. Further, the Potency entry in assay [8] is “inactive”. Also, the max activation in assay [6] is -3.49%.

As for `CC(C)(CO)[C@@H](O)C(=O)NCCCC(=O)O`, the Potency entry in assay [1], in assay [2], in assay [3], in assay [4], in assay [5] and in assay [7] was “inactive” each time. The Potency entry in assay [8] is “inactive”. The max activation in assay [6] was -8.61%.

For the compound `CC[C@H](C)[C@@H]1NC(=O)[C@H](Cc2ccc(O)cc2)NC(=O)[C@@H](N)CSSC[C@@H](C(=O)N2CCC[C@H]2C(=O)N[C@@H](CC(C)C)C(=O)NCC(N)=O)NC(=O)[C@H](CC(N)=O)NC(=O)[C@H](CCC(N)=O)NC1=O`, the Potency result in assay [1], in assay [2], in assay [3], in assay [4], in assay [5] and in assay [7] was “inactive” each time. For the same compound, the Potency result in assay [8] is “inactive”. The max activation in assay [6] was 0.0402%.

As for `CC(=O)N(CC(C)C(=O)O)c1c(I)cc(I)c(N)c1I` (stereo not given), the Potency entry in assay [1], in assay [2], in assay [3], in assay [4], in assay [5] and in assay [7] was “inactive” in each case. For the same compound, the Potency entry in assay [8] is “inactive”. Besides, the max activation in assay [6] is -1.91%.

As for `COC(F)(F)C(Cl)Cl`, the Potency result in assay [1], in assay [2], in assay [3], in assay [4], in assay [5] and in assay [7] was “inactive” in each case. For the same compound, in assay [8], the Potency entry was “inactive”. In addition, the max activation in assay [6] was 0.553%.

`CC(C)NCC(O)COc1ccccc1-n1cccc1` (stereo not given): the Potency result in assay [1], in assay [2], in assay [3], in assay [4], in assay [5] and in assay [7] was “inactive” each time. In addition, the Potency result in assay [8] was “inactive”. Moreover, in assay [6], the max activation was 1.86%.

As for `CC(=O)Oc1c(C)cc(OCC(O)CNC(C)C)c(C)c1C` (stereo not given), the Potency result in assay [1], in assay [2], in assay [3], in assay [4], in assay [5] and in assay [7] was “inactive” throughout. In addition, the Potency result in assay [8] is “inactive”. In assay [6], the max activation is -4.59%.

For `Cc1cccc(Nc2ncccc2C(=O)O)c1C`, the Potency result in assay [1], in assay [3], in assay [4], in assay [5], in assay [7] and in assay [8] was “inactive” each time. For the same compound, the Potency in assay [2] is 29.8 µM (active). Besides, the max activation in assay [6] was -0.253%.

`C[N@+]12CCCC[C@@H]1CCC(=C(c1cccs1)c1cccs1)C2`: the Potency entry in assay [1], in assay [2], in assay [3], in assay [4], in assay [5] and in assay [7] was “inactive” throughout. In addition, the Potency entry in assay [8] is “inactive”. The max activation in assay [6] was -3.7%.

On to `CC1(C)S[C@@H]2[C@H](NC(=O)C(C(=O)O)c3ccsc3)C(=O)N2[C@H]1C(=O)O` (stereo not given in full), for which the Potency result in assay [1], in assay [2], in assay [3], in assay [4], in assay [5] and in assay [7] was “inactive” in each case. The Potency entry in assay [8] was “inactive”. Besides, the max activation in assay [6] is -6.29%.

Consider `CCOC(=O)O[C@]1(C(=O)COC(=O)CC)CC[C@H]2[C@@H]3CCC4=CC(=O)C=C[C@]4(C)[C@H]3[C@@H](O)C[C@@]21C`, for which the Potency entry in assay [1], in assay [2], in assay [3], in assay [4], in assay [5] and in assay [7] was “inactive” each time. Also, the Potency entry in assay [8] is “inactive”. Further, the max activation in assay [6] is 13.1%.

Regarding `CC(C)(S)[C@@H](N)C(=O)O`, the Potency result in assay [1], in assay [2], in assay [3], in assay [4], in assay [5] and in assay [7] was “inactive” throughout. For the same compound, the Potency entry in assay [8] is “inactive”. The max activation in assay [6] is -3.13%.

`C[C@@H](O)[C@H]1C(=O)N2C(C(=O)[O-])=C(SC3Cn4cnc[n+]4C3)[C@H](C)[C@H]12` (stereo not given in full): the Potency entry in assay [1], in assay [2], in assay [3], in assay [4], in assay [5] and in assay [7] was “inactive” in each case. Besides, in assay [8], the Potency entry was “inactive”. Moreover, in assay [6], the max activation was 0.401%.
